Data on 5 compounds can be found in PubChem BioAssay.

A short description of assay [1]: yeast TOR pathway RPL19A-GFP modulators, primary screen, cell-based, S. cerevisiae, multiplex flow cytometry (AID 1862; in the data active = percent of DMSO control GFP below about 86%;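 also: lower values mimic rapamycin by blocking the RPL19A rise seen in DMSO cells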). The following applies: S. cerevisiae RPL19A-GFP strain, flow cytometry fluorescence, 3 h; at 10 µM; stronger effect = lower value.
A short description of assay [2]: modulators of MEP2-GFP levels in yeast, primary screen, S. cerevisiae, multiplex flow cytometry (AID 1867;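 active = GFP response, as percent of the DMSO control, above the screen-wide mean plus 3 SD, about 139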;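 also: median GFP channel fluorescence of barcode-gated MEP2-GFP cells measured by flow cytometry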). The following applies: S. cerevisiae MEP2-GFP strain, 3 h, at 10 µM, stronger effect = higher value, 100% means same as DMSO wells.
Assay [3] in a line: modulators of CIT2-GFP expression in yeast, primary screen, S. cerevisiae, GFP fusion, multiplex flow cytometry (AID 1870;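 active = percent response above a set limit, the screen-wide mean plus 3 SD, cut at about 130% in these data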;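 also: barcoded CIT2-GFP strain pooled with four other GFP strains with rapamycin as positive control; median GFP fluorescence per well over plate mean of DMSO wells so 100% = DMSO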). Particulars: 3 h, at 10 µM, stronger effect = higher value.
Assay [4] in a line: modulators of LAP4-GFP expression in yeast, primary screen, S. cerevisiae, multiplex flow cytometry (AID 1873;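 active = GFP signal, as percent of the solvent control, above the screen mean plus 3 SD, about 149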). The following applies: 3 h, at 10 µM, stronger effect = higher value.
Assay [5] is described as follows: modulators of AGP1-GFP expression in yeast TOR pathway, primary screen, cell-based, multiplex flow cytometry, S. cerevisiae (AID 1887;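 active = GFP signal above the screen-wide mean plus 3 SD, that is over about 124.5% of the solvent control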;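 also: AGP1-GFP fusion strain of S. cerevisiae within a five-strain barcoded multiplex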). Particulars: 3 h, at 10 µM, stronger effect = higher value.
Assay [6] in a line: inhibitors of CD8+ T cell-vesicle binding, pilot screen, LFA-1/ICAM-1 modulator project, MLPCN validation set, flow cytometry (AID 2523;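 active = response below a set limit, under 55% cells CD8-positive and vesicle-bound, and CD8 cells' 90th-percentile brightness under 279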;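 as to vesicle binding response: mean PE anti-B7-1 fluorescence of CD8+ cells relative to row control; 100% = QL9-loaded vesicles with DMSO vehicle in the same plate row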). Particulars: 2C mouse CD8+ T cells, at 7 µM, stronger effect = lower value; double positive events: measured here: CD8+/vesicle+ event percentage.
Assay [7] concerns the target Integrin beta-1 (Homo sapiens) + Integrin alpha-4 (Homo sapiens) (UniProt P13612+P05556). The experiment in a line: inhibition of HUTS-21 binding to VLA-4, pilot screen, VLA-4 allosteric modulator project, U937 cells, HUTS-21 mAb, flow cytometry, validation set (AID 2674;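 active = inhibition above 50%, about 3 SD of the validation set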;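 also: antibody binding induced by the VLA-4 ligand LDV present at three times its Kd; 0% = LDV ligand with antibody and no compound and 100% = antibody without LDV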). Particulars: HUTS-21 LIBS mAb binding, at 6.7 µM, stronger effect = higher value, binding induced by LDV ligand.

Assay [8] in a line: superoxide lowering in aged yeast cells, pilot screen, validation compound set (AID 2706;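 active = superoxide response below 65% of plate, a cut near 3 SD across the whole screen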;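 also: yeast exposed to compound for one week at 30 degrees C before staining; 100% = mean of all compound wells on the same plate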). Particulars: S. cerevisiae aging, superoxide DHE fluorescence; at 10 µM; stronger effect = lower value.
The target of assay [9] is Beta-adrenergic receptor kinase 1 (Homo sapiens) (UniProt P25098). Description: GRK2 binders displacing RNA aptamer, biochemical, validation, human GRK2, bead flow cytometry (AID 488806;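 active = aptamer binding inhibition above 30%, about 3 SD of noise from non-fluorescent compounds; inactive = inhibition at or below 30%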). Particulars: bead-bound GRK2, FAM-aptamer displacement, at 10 µM, stronger effect = higher value.
For assay [10], the target named is Beta-2 adrenergic receptor (Homo sapiens) (UniProt P07550). Description: beta2AR agonists driving receptor internalization, pilot screen, cell-based, FAP fluorogen, flow cytometry, validation set (AID 504459;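 active = percent response above 42, roughly 3 SD of non-fluorescent test compounds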;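 also: agonist-driven loss of surface beta2AR via internalization measured by FAP dye flow cytometry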). Particulars: Am2.2-beta2AR cells, FAP surface receptor flow cytometry; at 10 µM; stronger effect = higher value.
For assay [11], the target named is AP-2 complex subunit beta (Homo sapiens) (UniProt P63010). Description: inhibitors of arrestin peptide binding to AP2, pilot screen, biochemical, validation set, GST-AP2 beads, flow cytometry (AID 504541).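 Also: AP2 carries R879A mutation and is captured from E. coli lysate; bead-bound FITC arrestin peptide fluorescence measuring arrestin peptide binding to AP2; 0% = DMSO wells and 100% = excess unlabeled arrestin peptide control.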 The following applies: FITC arrestin peptide, at 10 µM, stronger effect = higher value, AP2 beta2 appendage fragment, R879A mutant.
The nature of assay [12]: yeast V-ATPase proton transport modulators, S. cerevisiae, pHLuorin, HTS validation (AID 504600; in the data active = response above about 15%;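 also: plate controls were DMSO for no effect and reference compound for full effect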). The following applies: S. cerevisiae pHLuorin cytosolic pH, at 10 µM, stronger effect = higher value.
Assay [13] has as its system anti-desmoglein-3 scFv antibody binding to human DSG3. The experiment in a line: inhibitors of anti-DSG3 scFv binding to DSG3, pilot screen, biochemical, validation compound set, bead-based, flow cytometry (AID 588368;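 active = binding below the plate cutoff, the plate median minus 3 SD, with a reading above zero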;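 also: signal is the median channel fluorescence of bead-bound GFP antibody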). The following applies: Protein G beads, DSG3-Fc, scFv-GFP binding, at 10 µM, stronger effect = lower value.
The nature of assay [14]: inhibitors of fungal efflux pumps CDR1, CDR2, MDR1, pilot screen, validation compound set, multiplex, phenotypic (AID 588506;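 active = efflux inhibition above 0.42, the validation set average plus 4 SD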;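 also: Nile Red retained in cells so higher fluorescence means more efflux inhibition; 0 = negative control wells and 1 = enniatin B 25 µM full block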). Particulars: S. cerevisiae pump-expressing triplex, Nile Red efflux flow cytometry; at 10 µM; stronger effect = higher value; the pumps come from Candida albicans.
The target in assay [15] is ATP-binding cassette sub-family B member 6 (Homo sapiens) (UniProt Q9NP58). Description: ABCB6 transporter inhibitors, pilot screen, K562-ABCB6 cells, flow cytometry, validation set (AID 588550;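 active = inhibition above the screen-wide mean plus 3 SD, about 51%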;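 also: 0% = DMSO wells and 100% = benzethonium chloride 70 µM positive control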). Particulars: K562-ABCB6 porphyrin accumulation, 1 h, at 10 µM, stronger effect = higher value.
A short description of assay [16]: promoters of myeloid differentiation in arrested cells, primary screen, cell-based, GFP/MAC1 double positive, flow cytometry, validation set (AID 588685;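 active = differentiation response of at least 50%, scaled between solvent and reference control, from cells with both markers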;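 also: compound exposure lasts four days before antibody staining and flow analysis; 0% = DMSO wells and 100% = 5 µM fulvestrant positive control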). The following applies: ER-HoxA9 marrow cells, stronger effect = higher value, normalized: vehicle 0, fulvestrant 100.

Results filed as inconclusive are left out. Active and inactive are the calls of the source.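 The calls were made as follows, unless noted: active = inhibition above 54%, about 3 SD of non-fluorescent compounds; inactive = the rest.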

AP-2 complex subunit beta (Homo sapiens), sequence (P63010 whole entry, looked up, the tested form may be a part, one chain of several): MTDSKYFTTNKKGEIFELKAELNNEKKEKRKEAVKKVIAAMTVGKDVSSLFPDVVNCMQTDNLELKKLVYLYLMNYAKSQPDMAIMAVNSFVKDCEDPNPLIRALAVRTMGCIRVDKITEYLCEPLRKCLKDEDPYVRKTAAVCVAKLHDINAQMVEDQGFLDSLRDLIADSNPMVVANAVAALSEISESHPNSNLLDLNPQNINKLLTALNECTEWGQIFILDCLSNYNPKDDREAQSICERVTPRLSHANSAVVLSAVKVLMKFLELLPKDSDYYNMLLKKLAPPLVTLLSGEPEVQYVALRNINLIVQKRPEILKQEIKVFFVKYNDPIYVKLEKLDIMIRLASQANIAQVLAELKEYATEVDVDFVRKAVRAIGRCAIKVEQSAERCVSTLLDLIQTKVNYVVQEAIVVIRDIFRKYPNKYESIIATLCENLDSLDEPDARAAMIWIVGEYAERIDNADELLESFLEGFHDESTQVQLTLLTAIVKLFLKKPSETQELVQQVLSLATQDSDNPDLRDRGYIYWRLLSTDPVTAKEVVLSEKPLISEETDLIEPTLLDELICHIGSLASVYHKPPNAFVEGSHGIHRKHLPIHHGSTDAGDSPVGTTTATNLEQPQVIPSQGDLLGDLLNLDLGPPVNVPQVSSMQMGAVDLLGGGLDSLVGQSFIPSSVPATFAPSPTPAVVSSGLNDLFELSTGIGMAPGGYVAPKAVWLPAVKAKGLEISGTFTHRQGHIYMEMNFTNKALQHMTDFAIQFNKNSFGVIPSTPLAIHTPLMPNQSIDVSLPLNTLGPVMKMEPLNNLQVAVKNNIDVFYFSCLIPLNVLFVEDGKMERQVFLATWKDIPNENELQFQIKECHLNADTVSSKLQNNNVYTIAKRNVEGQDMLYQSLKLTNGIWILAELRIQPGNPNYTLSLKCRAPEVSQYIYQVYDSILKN
ATP-binding cassette sub-family B member 6 (Homo sapiens), sequence (Q9NP58 whole entry, looked up): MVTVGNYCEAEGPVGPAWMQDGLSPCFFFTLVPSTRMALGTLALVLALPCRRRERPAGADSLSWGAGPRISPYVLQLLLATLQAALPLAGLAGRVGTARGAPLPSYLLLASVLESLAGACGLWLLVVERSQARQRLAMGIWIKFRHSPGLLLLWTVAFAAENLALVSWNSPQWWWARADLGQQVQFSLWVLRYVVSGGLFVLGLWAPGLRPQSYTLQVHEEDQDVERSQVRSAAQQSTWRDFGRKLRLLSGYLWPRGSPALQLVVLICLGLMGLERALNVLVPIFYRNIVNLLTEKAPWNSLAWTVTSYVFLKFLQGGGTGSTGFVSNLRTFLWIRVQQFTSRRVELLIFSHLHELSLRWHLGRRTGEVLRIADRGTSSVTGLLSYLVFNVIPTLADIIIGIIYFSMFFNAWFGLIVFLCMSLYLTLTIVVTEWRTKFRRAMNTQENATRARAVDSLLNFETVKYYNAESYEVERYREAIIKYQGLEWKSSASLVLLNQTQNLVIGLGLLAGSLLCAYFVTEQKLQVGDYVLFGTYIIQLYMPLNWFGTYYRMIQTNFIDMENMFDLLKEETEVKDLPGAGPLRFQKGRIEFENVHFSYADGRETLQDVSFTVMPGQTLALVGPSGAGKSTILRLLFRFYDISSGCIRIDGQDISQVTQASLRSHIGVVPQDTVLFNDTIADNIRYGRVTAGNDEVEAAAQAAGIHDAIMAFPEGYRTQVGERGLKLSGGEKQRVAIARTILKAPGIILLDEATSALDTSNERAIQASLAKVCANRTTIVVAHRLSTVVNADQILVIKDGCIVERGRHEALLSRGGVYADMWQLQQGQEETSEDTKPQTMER
Integrin beta-1 (Homo sapiens) + Integrin alpha-4 (Homo sapiens), sequence (P05556 whole entry, looked up): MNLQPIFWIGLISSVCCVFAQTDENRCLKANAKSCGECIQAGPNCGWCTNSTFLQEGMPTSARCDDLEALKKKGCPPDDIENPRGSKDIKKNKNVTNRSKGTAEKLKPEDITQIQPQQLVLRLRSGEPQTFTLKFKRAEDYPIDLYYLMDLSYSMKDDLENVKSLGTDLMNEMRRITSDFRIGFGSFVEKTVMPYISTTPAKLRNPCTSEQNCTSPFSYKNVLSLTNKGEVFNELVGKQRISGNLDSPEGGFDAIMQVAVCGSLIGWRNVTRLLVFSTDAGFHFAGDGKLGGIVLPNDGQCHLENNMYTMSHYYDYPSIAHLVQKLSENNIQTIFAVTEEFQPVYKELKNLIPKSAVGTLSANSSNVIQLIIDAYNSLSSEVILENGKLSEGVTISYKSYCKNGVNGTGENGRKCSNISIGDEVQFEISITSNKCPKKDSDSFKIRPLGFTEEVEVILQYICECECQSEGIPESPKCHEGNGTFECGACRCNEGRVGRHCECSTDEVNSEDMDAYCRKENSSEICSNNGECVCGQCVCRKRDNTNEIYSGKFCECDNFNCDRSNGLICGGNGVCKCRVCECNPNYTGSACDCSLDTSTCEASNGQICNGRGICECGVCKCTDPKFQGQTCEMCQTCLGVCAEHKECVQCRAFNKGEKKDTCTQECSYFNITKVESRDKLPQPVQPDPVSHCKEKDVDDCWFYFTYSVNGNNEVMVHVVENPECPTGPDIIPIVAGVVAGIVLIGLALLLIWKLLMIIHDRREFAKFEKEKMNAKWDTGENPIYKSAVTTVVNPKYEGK
Integrin beta-1 (Homo sapiens) + Integrin alpha-4 (Homo sapiens), sequence (P13612 whole entry, looked up): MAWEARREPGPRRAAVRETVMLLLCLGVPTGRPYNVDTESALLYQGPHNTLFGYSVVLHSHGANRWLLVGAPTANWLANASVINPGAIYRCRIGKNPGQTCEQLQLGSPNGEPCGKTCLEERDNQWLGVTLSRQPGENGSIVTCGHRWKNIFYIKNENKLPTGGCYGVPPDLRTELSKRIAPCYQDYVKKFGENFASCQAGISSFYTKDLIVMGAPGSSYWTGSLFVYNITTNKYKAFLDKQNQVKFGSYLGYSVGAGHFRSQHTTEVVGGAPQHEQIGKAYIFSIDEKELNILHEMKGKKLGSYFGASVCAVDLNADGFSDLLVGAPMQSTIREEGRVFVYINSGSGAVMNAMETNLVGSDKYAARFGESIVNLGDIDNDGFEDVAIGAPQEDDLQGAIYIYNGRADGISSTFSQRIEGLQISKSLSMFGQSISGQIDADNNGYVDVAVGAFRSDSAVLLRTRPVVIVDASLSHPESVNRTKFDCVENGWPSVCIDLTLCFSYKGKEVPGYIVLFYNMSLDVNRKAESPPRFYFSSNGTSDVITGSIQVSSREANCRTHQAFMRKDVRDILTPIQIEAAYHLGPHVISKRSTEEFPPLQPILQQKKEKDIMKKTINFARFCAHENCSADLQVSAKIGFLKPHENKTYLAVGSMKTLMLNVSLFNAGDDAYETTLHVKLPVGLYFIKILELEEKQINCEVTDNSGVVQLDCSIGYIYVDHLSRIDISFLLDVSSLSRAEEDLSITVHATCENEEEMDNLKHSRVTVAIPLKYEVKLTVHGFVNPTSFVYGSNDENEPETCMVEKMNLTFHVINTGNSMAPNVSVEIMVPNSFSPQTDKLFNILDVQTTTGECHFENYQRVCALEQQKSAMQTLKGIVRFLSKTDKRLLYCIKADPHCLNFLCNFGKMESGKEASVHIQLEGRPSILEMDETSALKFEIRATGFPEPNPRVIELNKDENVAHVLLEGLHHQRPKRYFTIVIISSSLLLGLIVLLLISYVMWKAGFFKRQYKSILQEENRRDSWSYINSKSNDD
Beta-adrenergic receptor kinase 1 (Homo sapiens), sequence (P25098 whole entry, looked up): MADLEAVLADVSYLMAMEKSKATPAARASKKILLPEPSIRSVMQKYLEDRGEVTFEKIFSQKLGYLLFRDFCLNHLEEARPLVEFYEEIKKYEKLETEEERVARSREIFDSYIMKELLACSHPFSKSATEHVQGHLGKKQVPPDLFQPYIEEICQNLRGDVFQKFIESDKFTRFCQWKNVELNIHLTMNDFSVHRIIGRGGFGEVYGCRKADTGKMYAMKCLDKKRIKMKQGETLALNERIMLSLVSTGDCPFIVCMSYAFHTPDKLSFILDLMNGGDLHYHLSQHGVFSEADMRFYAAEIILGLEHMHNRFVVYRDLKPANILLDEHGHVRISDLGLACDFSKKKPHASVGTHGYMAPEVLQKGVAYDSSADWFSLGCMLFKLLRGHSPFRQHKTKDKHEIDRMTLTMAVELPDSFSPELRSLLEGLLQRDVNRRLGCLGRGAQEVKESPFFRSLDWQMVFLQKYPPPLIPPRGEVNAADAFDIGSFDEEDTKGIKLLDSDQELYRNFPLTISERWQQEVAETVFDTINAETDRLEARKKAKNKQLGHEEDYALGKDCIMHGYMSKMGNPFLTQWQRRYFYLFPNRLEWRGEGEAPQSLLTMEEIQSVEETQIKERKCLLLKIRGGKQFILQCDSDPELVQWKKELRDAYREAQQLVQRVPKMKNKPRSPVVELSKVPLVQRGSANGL
Beta-2 adrenergic receptor (Homo sapiens), sequence (P07550 whole entry, looked up): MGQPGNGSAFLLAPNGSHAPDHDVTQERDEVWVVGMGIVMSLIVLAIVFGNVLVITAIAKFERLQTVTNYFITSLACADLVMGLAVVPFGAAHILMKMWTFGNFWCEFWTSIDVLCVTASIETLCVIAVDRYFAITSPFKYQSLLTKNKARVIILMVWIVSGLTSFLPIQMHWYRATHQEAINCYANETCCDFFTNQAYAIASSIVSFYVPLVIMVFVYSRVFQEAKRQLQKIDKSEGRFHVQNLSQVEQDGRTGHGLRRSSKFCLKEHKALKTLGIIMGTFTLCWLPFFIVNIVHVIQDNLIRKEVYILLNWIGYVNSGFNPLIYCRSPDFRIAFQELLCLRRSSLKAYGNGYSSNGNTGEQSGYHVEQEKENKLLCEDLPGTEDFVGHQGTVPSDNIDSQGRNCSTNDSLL

As for `CC(C)c1ccc(/C=C/C(=O)O)cc1`, in assay [1], the percent of DMSO control GFP is 96.3% (inactive). For the same compound, the GFP response vs DMSO in [2] was 105% (inactive); in assay [4], 161% (active). Besides, in assay [3], the percent response of DMSO control was 81.5% (inactive). Besides, the GFP response, % of DMSO in assay [5] was 83.4% (inactive). The double positive events in assay [6] was 56.5%. In assay [6], the vesicle binding response was 218% (inactive). Further, the inhibition in [7] was 7.76% (inactive); in [11], 3.59% (inactive); in [15], 4% (inactive). Moreover, the superoxide response (% of plate) in assay [8] was 99.5% (inactive). Moreover, the aptamer binding inhibition in [9] is 3% (inactive). Moreover, the values for the response in assay [10] and in [12] were 3.14% (inactive) and 1.59% (inactive), respectively. Besides, in assay [13], the binding (% of control) was 94.5% (inactive). Moreover, the efflux inhibition (fraction of control) in assay [14] is -0.35 (inactive). Further, the differentiation response in [16] is -2.4% (inactive).
Take `CC1CCN(C(=O)Oc2ccccc2)CC1`: the percent of DMSO control GFP in assay [1] is 105% (inactive). The GFP response vs DMSO in assay [2] was 111% (inactive); in [4] it was 102% (inactive). Besides, the percent response of DMSO control in assay [3] is 103% (inactive). In addition, in assay [5], the GFP response, % of DMSO was 107% (inactive). Further, in [6], the double positive events came out at 57.9%. Moreover, the vesicle binding response in assay [6] is 143% (inactive). Moreover, the inhibition in assay [7] was 2.93% (inactive); in [11] it was -6.8% (inactive); in assay [15] it was 5% (inactive). Moreover, in [8], the superoxide response (% of plate) was 111% (inactive). Also, the aptamer binding inhibition in assay [9] was 0% (inactive). The response is 0.66% (inactive) in assay [10] and 0.42% (inactive) in assay [12]. Also, the binding (% of control) in assay [13] is 101% (inactive). The efflux inhibition (fraction of control) in assay [14] is 0.045 (inactive). In assay [16], the differentiation response was -6.03% (inactive).
Take `CC(N=C(NC#N)Nc1ccncc1)C(C)(C)C` (stereo not given): the percent of DMSO control GFP in assay [1] was 102% (inactive). Also, the GFP response vs DMSO in assay [2] was 103% (inactive); in [4] it was 99.1% (inactive). Besides, the percent response of DMSO control in assay [3] was 103% (inactive). Moreover, the GFP response, % of DMSO in assay [5] was 100% (inactive). This compound came in with a double positive events in assay [6] of 59.1%. Moreover, the vesicle binding response in assay [6] was 97.4% (inactive). Further, the inhibition is 5.61% (inactive) in [7], 0.53% (inactive) in assay [11] and -10% (inactive) in [15]. Besides, the superoxide response (% of plate) in [8] is 104% (inactive). In assay [9], the aptamer binding inhibition is 3% (inactive). Further, the response in [10] was -2.47% (inactive); in [12], -9.1% (inactive). Also, the binding (% of control) in assay [13] was 101% (inactive). Also, the efflux inhibition (fraction of control) in assay [14] is 0.09 (inactive). In addition, the differentiation response in assay [16] is -1.65% (inactive).
For `Cc1cccc(Nc2ccccc2C(=O)O)c1C`, the percent of DMSO control GFP in [1] was 99.5% (inactive). For the same compound, the GFP response vs DMSO was 102% (inactive) in assay [2] and 114% (inactive) in [4]. In assay [3], the percent response of DMSO control is 86.7% (inactive). Besides, in assay [5], the GFP response, % of DMSO was 102% (inactive). In assay [6], the double positive events came out at 65.8%. In addition, in assay [6], the vesicle binding response was 236% (inactive). For the same compound, the values for the inhibition in assay [7], in assay [11] and in [15] were 4.84% (inactive), -8.96% (inactive) and 5% (inactive), respectively. Also, in assay [8], the superoxide response (% of plate) was 87.1% (inactive). Besides, the aptamer binding inhibition in [9] was -1% (inactive). Moreover, the response is -5.24% (inactive) in assay [10] and -29.3% (inactive) in assay [12]. Further, in [13], the binding (% of control) was 101% (inactive). In assay [14], the efflux inhibition (fraction of control) is 0.08 (inactive). Moreover, in assay [16], the differentiation response is -12.9% (inactive).
For `CCCN1CCC(NC(=O)Nc2ccc(Br)cc2)CC1`, the percent of DMSO control GFP in [1] was 104% (inactive). For the same compound, the GFP response vs DMSO is 110% (inactive) in [2] and 92.7% (inactive) in [4]. Further, in assay [3], the percent response of DMSO control is 102% (inactive). Further, in [5], the GFP response, % of DMSO is 102% (inactive). Further, the double positive events in [6] came to 63.2%. In addition, in assay [6], the vesicle binding response was 96.6% (inactive). Moreover, the inhibition in assay [7] was -0.45% (inactive); in assay [11], -13.3% (inactive); in assay [15], 16% (inactive). Moreover, the superoxide response (% of plate) in assay [8] was 94.7% (inactive). In assay [9], the aptamer binding inhibition is -5% (inactive). Besides, the response is 1.9% (inactive) in assay [10] and 1.92% (inactive) in assay [12]. The binding (% of control) in assay [13] was 96.8% (inactive). Besides, the efflux inhibition (fraction of control) in assay [14] was -0.23 (inactive). For the same compound, the differentiation response in assay [16] is 13.9% (inactive).
